Hits are enriched below; roughly 27% of the tested compounds scored in any of these assays.
CYP2C19 activ – human CYP2C19 activators, primary screen, biochemical, luminescence; activation factor at 5 µM; 96,000 tested, under 10 active; recombinant CYP2C19, luciferin-H EGE luminescence; stronger effect = higher value; 0 = fully inhibited enzyme, 1 = untreated enzyme;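 active = activation factor of at least 2 at 5 µM in the primary screen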;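 also: 0 = wells with 2.5 mM tranylcypromine and 1 = vehicle-only wells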
CYP2C9 inhib – blockers of cytochrome P450 2C9 activity – biochemical, luminescence, ADME assay, primary screen; CYP2C9 Supersomes, luciferin-H conversion; actives 20% (n = 96,000); inhibition, % at 5 µM;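 active = blocking of liver enzyme CYP2C9 beyond about 50% at 5 µM, limit read from the data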
Target sequence (P11712 whole entry, looked up): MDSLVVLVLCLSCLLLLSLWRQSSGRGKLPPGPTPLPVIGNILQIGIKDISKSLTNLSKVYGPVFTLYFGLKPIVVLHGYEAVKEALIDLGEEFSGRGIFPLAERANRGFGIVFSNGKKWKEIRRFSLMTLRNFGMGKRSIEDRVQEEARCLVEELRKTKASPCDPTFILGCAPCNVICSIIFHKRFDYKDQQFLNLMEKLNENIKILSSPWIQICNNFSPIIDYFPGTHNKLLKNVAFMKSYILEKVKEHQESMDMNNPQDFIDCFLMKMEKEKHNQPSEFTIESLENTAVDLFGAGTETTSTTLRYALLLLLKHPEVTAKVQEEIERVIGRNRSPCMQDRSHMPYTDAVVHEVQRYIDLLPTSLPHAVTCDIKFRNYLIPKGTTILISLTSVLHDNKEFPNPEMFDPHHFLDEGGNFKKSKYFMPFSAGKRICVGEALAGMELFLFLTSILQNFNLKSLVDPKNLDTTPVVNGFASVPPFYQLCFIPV
sEH activator – soluble epoxide hydrolase activators, primary screen, biochemical, human sEH; Bifunctional epoxide hydrolase 2 (Homo sapiens), P34913; purified human sEH enzymatic activity, activator screen; activation, % at 2 µM; actives 0.04% (n = 91,000); in the data active = activation above about 37%
CYP2C9 act – human CYP2C9 activators, primary screen, biochemical, luminescence; Cytochrome P450 2C9 (Homo sapiens), P11712; recombinant CYP2C9, luciferin-H conversion; stronger effect = higher value; factor 1 = untreated enzyme, 0 = blocked; activation factor at 5 µM; actives 1.4% (n = 96,000); AID 1024, 2008;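 active = activation factor of 2 or more for CYP2C9 at a 5 µM dose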;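 also: 0 = sulfaphenazole-blocked wells and 1 = vehicle-only wells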
CYP2C19 inh – blockers of cytochrome P450 2C19 activity – biochemical, luminescence, ADME assay, primary screen. CYP2C19 Supersomes, luciferin-H EGE luminescence, 30 min. inhibition, % at 5 µM. actives 21% (n = 96,000);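 active = CYP2C19 inhibition above a set limit at 5 µM in the primary screen, cut at about 50% in these data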;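 also: plate controls were negative control wells for no effect and 2.5 mM tranylcypromine positive control for full effect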
sEH inh – soluble epoxide hydrolase inhibitors, primary screen, biochemical, human sEH; Bifunctional epoxide hydrolase 2 (Homo sapiens), P34913; AID 707, 2007; recombinant human sEH enzymatic activity assay; inhibition, % at 2 µM; actives 0.34% (n = 91,000); in the data active = inhibition above about 80%
* marks the source's active call; other numbers are inactive results; x = no result given.

SMILES	CYP2C19 activ	CYP2C9 inhib	sEH activator	CYP2C9 act	CYP2C19 inh	sEH inh
COc1ccc(C2C3=C(CCCC3=O)Nc3c(-c4ccccc4)c(C)nn32)cc1 (stereo not given)	0.3	35	1	0.6	71*	-1
Cc1cc(Nc2nnnn2-c2ccccc2)n(-c2ccccc2)n1	0.9	24	0	0.8	9	3
O=C(Nc1nnc(CCN2CCOCC2)s1)C1CCCCC1	1	0	x	1	-1	x
Cc1ccc(CNC(=O)c2ccc(Cn3nc(C)c(Cl)c3C)o2)cc1	0.2	45	-26	0.6	78*	29
CCOC(=O)c1[nH]c2ccc(OC)cc2c1N=CN(C)C	0.9	11	5	0.9	7	-2
CCN(CC)C(=O)c1c2c(nc3ccccc13)-c1ccccc1CC2	0.8	65*	0	0.4	24	-3
CC1CCN(S(=O)(=O)c2ccc(S(=O)(=O)N3CCCN(Cc4ccccc4)C3)cc2)CC1	x	x	3	x	x	0
CCC(Sc1nc(C)cc(C)n1)C(=O)Nc1ccc(Cl)cn1 (stereo not given)	x	x	2	x	x	3
CCOC(=O)c1c(C)oc2cc(Br)c(O)c(Br)c12	1	67*	x	0.3	-2	x
COc1ccc(C(=O)Nc2c(Cl)cc(Cl)cc2C(=O)NCc2ccco2)cc1	x	x	4	x	x	-2
Cc1ccc(NS(=O)(=O)c2ccc(NC(=O)c3cccs3)cc2)cc1	0.7	51*	-6	0.5	32	9
N#C/C(=C\c1ccccc1)C(=O)NC(=O)Oc1ccccc1	1	82*	-10	0.2	4	8
CCOC(=O)c1cc2sc(C)cc2n1C(C)C(=O)OCC (stereo not given)	0	54*	18	0.5	95*	-15
Cc1cc(C(=O)CSc2nnc(Nc3ccccc3)s2)c(C)n1CC1CCCO1 (stereo not given)	0.9	19	-16	0.8	9	15
Cc1ccc(C(=O)C(OC(=O)CNS(=O)(=O)c2ccccc2)c2ccccc2)cc1 (stereo not given)	0.7	55*	11	0.4	33	-12
CC(OC(=O)c1nsc(Cl)c1Cl)C(=O)NCc1ccc2c(c1)OCO2 (stereo not given)	0.7	92*	0	0.1	31	2
CCOCCn1c(CCCO)nc2ccccc21	1	-7	-6	1.1	0	7
Cc1ccc(CCNC(=O)C2CCN(C(=O)c3sccc3-n3cccc3)CC2)cc1	0.7	32	-51	0.7	34	51
COc1cccc(C(=O)/C=C/Nc2ccc(S(=O)(=O)Nc3cccc(C(C)=O)c3)cc2)c1	0.7	78*	-3	0.2	34	4
COC(=O)c1cc(OC)c(OC)cc1NC(=O)c1c(-c2ccccc2)noc1C	0.4	75*	-12	0.2	56*	10
NNC(=O)COc1ncn(-c2ccccc2)n1	0.9	6	-8	0.9	8	10
C=C(C)CSc1nnc([C@@H](NC(=O)OC(C)(C)C)C(C)CC)o1 (stereo not given in full)	0.2	52*	1	0.5	83*	-3
CN(C)c1ccc(-c2nnn(Cc3ccccc3Br)n2)cc1	0	-36	-5	1.4	96*	4
CCC(=O)Nc1nc(=S)ss1	0.8	99*	-2	0	23	1
Nc1nc(CSc2ncn(-c3ccccc3)n2)cs1	0.2	18	-3	0.8	82*	3
SMILES	CYP2C19 activ	CYP2C9 inhib	sEH activator	CYP2C9 act	CYP2C19 inh	sEH inh
Cc1nnc(SCC(=O)n2c3c(c4ccccc42)CCCC3)s1	0.7	-31	17	1.3	34	-21
O=Cc1ccc(OC(=O)C2CC(=O)N(c3ccc(F)cc3)C2)cc1 (stereo not given)	1	-1	0	1	-5	-1
CNc1oc(-c2ccc(Cl)cc2)nc1C#N	0.7	10	-2	0.9	32	0
Cc1c(C(=O)OCC(=O)N2CC(=O)Nc3ccccc32)oc2ccccc12	1.2	3	9	1	-23	-6
CCCN(CC1CC1)C(=O)CSc1ncnc2sc(C)c(C)c12	0.1	53*	-11	0.5	92*	12
Cc1nc(C)c(-c2csc(Nc3cccnc3)n2)s1	0.7	20	3	0.8	26	-3
CCCc1oc2c(c(=O)c1CC)C(=O)CC(C)(C)C2	0.6	22	-12	0.8	41	15
O=C(CCN1CCCCCC1)Nc1cccc(Cl)c1	0.9	-9	2	1.1	6	-2
CCC(C)NC(=O)CSc1nc(-c2cccs2)cc(C(F)(F)F)n1 (stereo not given)	0	88*	-11	0.1	97*	9
Cc1cc(C)cc(NC(=O)C2CCCN2C(=O)Oc2ccccc2)c1 (stereo not given)	0.3	67*	10	0.3	66*	-8
CC1C(O)=C(c2nc3ccccc3[nH]2)C(=N)N1c1ccccc1 (stereo not given)	0.9	2	4	1	9	-6
O=C(Nc1cccc(-c2cn3ccsc3n2)c1)c1ccccc1	0.4	85*	x	0.2	59*	x
COc1ccc2c(c1)[nH]c1c(=O)n(CCCn3ccnc3)cnc12	0.6	64*	-2	0.4	42	2
CCOC(=O)N1CCN(C(=O)CCSCCc2ccncc2)CC1	0.4	32	6	0.7	63*	-6
CCN(CC)C(=O)COc1cc(C)cc2oc(=O)cc(-c3ccccc3)c12	0.7	23	2	0.8	29	0
CC1CCN(C(=O)Cn2cc(C(=O)C3CC3)c3ccccc32)CC1	x	x	10	x	x	-5
COc1ccc(C(=O)c2cnc(/N=C/N(C)C)s2)cc1	0.8	17	x	0.8	24	x
CCCCCn1c(CN(C)Cc2ccccc2)nc2c1c(=O)n(C)c(=O)n2C	0.2	100*	3	0	82*	-4
O=C(NCc1cccnc1)c1cccn2c(=O)c3sccc3nc12	0.2	43	-1	0.6	76*	4
COc1ccc(COc2ccsc2C(=O)Nc2ccc(Cl)cc2)cc1	0.9	59*	-1	0.4	10	3
